Data from PubChem BioAssay.

Each compound was assayed on Noggin (protein binding on small-molecule microarray) (assay: Noggin binders on small-molecule microarray, primary screen, biochemical, 635/667 nm fluorescence (AID 1095;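 also: score merges 667 nm feature fluorescence with signal to noise over triplicate slides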)). Details: 635 nm fluorescence, higher = more signal.
In the case of `CCCCC(=C=CC[C@H](O)c1cccc(OCCO)c1)C[C@H](O)COCc1ccccc1`, the composite z-score is reported as -0.0291.
In the case of `COC(=O)c1ccc(OC)c(/C=C\CC(CCc2ccccc2)OC(=O)c2ccncc2)c1` (centres undefined), the composite z-score is reported as 1.88.
Compound `COc1ccc([Si](C)(C)[C@H]2[C@H](CC(=O)N3CCC[C@H]3CO)O[C@@]3(C(=O)N(Cc4ccc(N5C(=O)c6cccc7cccc5c67)cc4)c4ccccc43)[C@@H]2C)cc1` has a composite z-score of 1.11.
For `COc1cc(NN2C(C(O)c3ccc(I)cc3)C=CC3C(=O)N(C)C(=O)C32)cc(OC)c1OC` (centres undefined), the composite z-score was -0.131.
`C=CCC(OC(C)=O)[C@@H]1[C@@H](N(Cc2ccc(-c3ccccc3)cc2)C(=O)c2cccc3ccccc23)c2cc(OCCCO)ccc2N1C(=O)c1ccc2ccccc2n1` (some centres undefined) showed a composite z-score of -0.0394.
Compound `C=CCC(OC(C)=O)[C@@H]1[C@@H](N(Cc2cccc3ccccc23)C(=O)Cc2ccc(F)cc2)c2cc(OCCCO)ccc2N1C(=O)Cc1ccc(OC)cc1` (some centres undefined) has a composite z-score of 0.122.
`O=C1O[C@H](c2ccccc2)[C@H](c2ccccc2)N2[C@H]1[C@@H](C(=O)N1CCN(c3ncccn3)CC1)[C@]1(C(=O)Nc3ccc(C#CCCO)cc31)[C@H]2c1ccccc1OCCO` gave a composite z-score of 0.942.
For `COC(=O)[C@@]1(Cc2ccccc2)[C@H]2c3cc(C(=O)N4CCCC4)n(CCO)c3C[C@H]2CN1C(=O)c1ccccc1`, the composite z-score was 0.815.
`COCCCNC(=O)[C@@]1(Cc2ccccc2I)c2ccccc2C(=O)N(Cc2ccccc2Cl)[C@H]1c1ccc(CO)cc1` showed a composite z-score of 0.323.

What follows are compounds tested against Neurogenic locus notch homolog protein 3 (Homo sapiens) (UniProt Q9UM47) (assay: NOTCH3 binders on small-molecule microarray, primary screen, biochemical, 635/667 nm fluorescence (AID 1096)). Details: NOTCH3 binding, 635 nm fluorescence, higher = more signal.
Chain of Neurogenic locus notch homolog protein 3 (Homo sapiens) (Q9UM47 whole entry, looked up): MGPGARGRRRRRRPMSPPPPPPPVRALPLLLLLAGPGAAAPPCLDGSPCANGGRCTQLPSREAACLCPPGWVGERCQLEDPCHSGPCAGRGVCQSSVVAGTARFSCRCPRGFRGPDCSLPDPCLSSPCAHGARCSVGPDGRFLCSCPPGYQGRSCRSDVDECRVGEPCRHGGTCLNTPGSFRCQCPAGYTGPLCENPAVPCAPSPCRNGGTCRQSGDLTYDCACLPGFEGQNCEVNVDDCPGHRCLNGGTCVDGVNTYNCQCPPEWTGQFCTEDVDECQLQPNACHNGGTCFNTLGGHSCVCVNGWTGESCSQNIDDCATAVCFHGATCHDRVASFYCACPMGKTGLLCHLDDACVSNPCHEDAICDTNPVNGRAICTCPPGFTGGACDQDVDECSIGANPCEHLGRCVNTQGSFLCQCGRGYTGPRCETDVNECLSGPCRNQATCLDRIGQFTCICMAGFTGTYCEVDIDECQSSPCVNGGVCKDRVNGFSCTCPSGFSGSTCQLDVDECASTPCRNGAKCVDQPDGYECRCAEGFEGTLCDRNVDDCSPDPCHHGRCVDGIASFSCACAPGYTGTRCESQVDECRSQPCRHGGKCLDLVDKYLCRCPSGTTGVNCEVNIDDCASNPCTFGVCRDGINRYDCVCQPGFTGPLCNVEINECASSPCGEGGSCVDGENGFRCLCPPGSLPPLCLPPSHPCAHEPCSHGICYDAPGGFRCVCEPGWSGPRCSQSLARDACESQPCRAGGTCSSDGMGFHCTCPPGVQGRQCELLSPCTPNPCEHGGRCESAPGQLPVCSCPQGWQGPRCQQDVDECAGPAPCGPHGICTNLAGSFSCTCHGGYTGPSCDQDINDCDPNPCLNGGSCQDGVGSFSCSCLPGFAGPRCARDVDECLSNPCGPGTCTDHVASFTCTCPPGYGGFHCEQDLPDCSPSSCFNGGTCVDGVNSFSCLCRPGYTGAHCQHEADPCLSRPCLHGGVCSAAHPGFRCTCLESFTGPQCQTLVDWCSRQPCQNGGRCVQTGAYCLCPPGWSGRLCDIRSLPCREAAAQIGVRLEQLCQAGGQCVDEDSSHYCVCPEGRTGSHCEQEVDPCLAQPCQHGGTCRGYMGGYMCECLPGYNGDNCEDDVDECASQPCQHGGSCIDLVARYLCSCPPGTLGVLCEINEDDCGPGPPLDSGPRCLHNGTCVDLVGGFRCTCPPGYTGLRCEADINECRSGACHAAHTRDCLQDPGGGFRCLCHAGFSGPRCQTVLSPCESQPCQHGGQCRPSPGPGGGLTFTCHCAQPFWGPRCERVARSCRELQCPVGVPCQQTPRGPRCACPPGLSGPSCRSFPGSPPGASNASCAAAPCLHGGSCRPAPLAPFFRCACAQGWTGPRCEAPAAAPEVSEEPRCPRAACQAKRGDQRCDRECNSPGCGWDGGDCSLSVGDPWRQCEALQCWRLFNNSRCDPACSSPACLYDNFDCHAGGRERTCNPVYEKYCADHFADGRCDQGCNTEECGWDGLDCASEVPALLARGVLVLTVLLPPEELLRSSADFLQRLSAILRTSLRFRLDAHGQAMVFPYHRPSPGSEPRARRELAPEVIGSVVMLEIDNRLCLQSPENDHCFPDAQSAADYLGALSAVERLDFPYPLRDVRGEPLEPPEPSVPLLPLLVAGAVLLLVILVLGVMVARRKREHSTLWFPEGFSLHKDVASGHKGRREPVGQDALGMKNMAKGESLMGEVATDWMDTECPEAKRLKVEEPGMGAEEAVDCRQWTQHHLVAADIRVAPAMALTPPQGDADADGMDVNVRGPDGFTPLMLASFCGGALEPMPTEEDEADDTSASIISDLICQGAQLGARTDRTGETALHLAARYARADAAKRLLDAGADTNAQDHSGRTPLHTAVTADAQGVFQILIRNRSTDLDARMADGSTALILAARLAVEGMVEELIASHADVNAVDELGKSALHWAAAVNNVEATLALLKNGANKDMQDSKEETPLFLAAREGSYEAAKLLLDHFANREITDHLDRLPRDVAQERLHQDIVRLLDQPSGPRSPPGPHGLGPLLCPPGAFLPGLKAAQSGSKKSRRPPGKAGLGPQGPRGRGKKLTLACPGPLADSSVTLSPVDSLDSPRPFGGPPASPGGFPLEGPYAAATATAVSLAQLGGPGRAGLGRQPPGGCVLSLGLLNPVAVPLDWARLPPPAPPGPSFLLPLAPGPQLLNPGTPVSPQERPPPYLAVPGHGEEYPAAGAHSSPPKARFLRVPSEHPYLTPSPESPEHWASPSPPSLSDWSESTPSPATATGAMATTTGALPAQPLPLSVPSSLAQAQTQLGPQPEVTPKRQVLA
In the case of `COC(=O)[C@@]1(Cc2ccc(OC)cc2)[C@H]2c3cc(C(=O)N(C)C)n(Cc4cc(C)n(C)n4)c3C[C@H]2CN1C(=O)c1ccccc1`, the composite z-score is reported as 0.598.
`O=C(NCc1ccccc1)[C@]1(Cc2ccccc2)N=C(c2ccc(OCCCO)cc2)O[C@@H]1c1ccccc1` was tested, and the composite z-score was 0.256.
`[N-]=[N+]=NCc1ccccc1[C@H]1OC(c2ccc(OCCCO)cc2)=N[C@@]1(Cc1ccccc1N=[N+]=[N-])C(=O)N1CCCCC1` gave a composite z-score of 1.12.
Compound `COCCOC(=O)N1C(=O)[C@@]2(c3ccccc31)[C@H](c1ccc(OCCO)cc1)N1[C@H](c3ccccc3)[C@H](c3ccccc3)OC(=O)[C@H]1[C@@H]2C(=O)NC[C@H](O)c1ccccc1` has a composite z-score of 1.04.
`COc1ccc(C(=O)Nc2ccc3c(c2)[C@]2(O[C@@H](CCO)[C@H]([Si](C)(C)c4ccc(OC)cc4)[C@H]2C)C(=O)N3Cc2ccccc2)cc1` was tested, and the composite z-score was 0.163.
For `CN(C)C(=O)[C@]1(Cc2ccccc2N=[N+]=[N-])N=C(c2ccc(OCCCO)cc2)O[C@@H]1c1ccccc1CN=[N+]=[N-]`, the composite z-score was 1.02.
`COCCOC(=O)N1C(=O)[C@@]2(c3cc(C#Cc4ccc(OC)cc4)ccc31)[C@H](C(=O)N1CCc3cc(OC)c(OC)cc3C1)[C@H]1C(=O)O[C@H](c3ccccc3)[C@H](c3ccccc3)N1[C@@H]2c1ccc(O)cc1` gave a composite z-score of 1.14.
Compound `COc1ccc(C#Cc2ccc3c(c2)[C@]2(C(=O)N3)[C@H](C(N)=O)[C@H]3C(=O)O[C@H](c4ccccc4)[C@H](c4ccccc4)N3[C@@H]2c2ccc(O)cc2)cc1` has a composite z-score of 0.664.
For `COc1ccc([Si](C)(C)[C@@H]2[C@@H](CCO)O[C@]3(C(=O)N(Cc4ccccc4)c4ccc(N5C(=O)COc6ccccc65)cc43)[C@H]2C)cc1`, the composite z-score was 0.624.
Compound `CC(C)(C)OC(=O)CC[C@@]1(C(=O)N2CCCCC2)N=C(c2ccc(OCCCO)cc2)O[C@@H]1c1ccccc1CN=[N+]=[N-]` has a composite z-score of 1.05.
`CC(C)C(CO)N1C(=O)[C@@H]2[C@H]3C(=O)OCC=C[C@H]3OC23C=CCN(CCN2CCOCC2)C(=O)[C@@H]13` (some centres undefined) gave a composite z-score of 0.583.
`CN1C(=O)C2C=CC(C(O)c3cccc4ccccc34)N(NC(=O)OC(C)(C)C)C2C1=O` (centres undefined) showed a composite z-score of 1.02.
`COCCOC(=O)N1C(=O)[C@@]2(c3cc(C#Cc4ccc(OC)cc4)ccc31)[C@H](C(=O)N1CCc3cc(OC)c(OC)cc3C1)[C@H]1C(=O)O[C@H](c3ccccc3)[C@H](c3ccccc3)N1[C@@H]2c1ccc(OCCO)cc1` was tested, and the composite z-score was 1.15.
`CCOC(=O)C1=CC[C@@H](c2ccccc2)N(S(=O)(=O)c2ccc(C)cc2)[C@H]1C=C(C)C` was tested, and the composite z-score was 1.06.
With `C[N+](C)(C)CCCC[C@@H]1NC(=O)[C@H]2C[C@@H](C(=O)NCCCCCCN)[C@@H](c3cccc(OCCO)c3)N2C1=O` the composite z-score was 1.07.
`COC(=O)C(CC#Cc1ccc2c(c1)[C@]1(C(=O)N2)[C@H](c2ccc(O)cc2)N2[C@H](c3ccccc3)[C@H](c3ccccc3)OC(=O)[C@H]2[C@@H]1C(N)=O)C(=O)OC` showed a composite z-score of -1.06.
For `CCOc1cc(C(O)C2C=CC3C(=O)NC(=O)C3N2Nc2ccccn2)ccc1O` (centres undefined), the composite z-score was 0.0082.
In the case of `C[N+](C)(C)CCCCCCNC(=O)[C@@H]1C[C@@H]2C(=O)NCC(=O)N2[C@@H]1c1cccc(OCCO)c1`, the composite z-score is reported as 1.1.
In the case of `O=C1c2ccccc2C(=O)C2CC([C@H]3Oc4ccccc4S(=O)(=O)N4CCC[C@@H]34)=CCC12` (some centres undefined), the composite z-score is reported as -0.42.
`CCCc1cc2c(n1Cc1ccc(OC)cc1)C(C)C1CN(C(=O)c3ccccc3)C(C)(C(=O)OC)C21` (centres undefined) showed a composite z-score of 1.05.
With `CC(=O)NCCCC[C@@H]1NC(=O)[C@@H]2C[C@H](C(=O)NCCCC[N+](C)(C)C)[C@H](c3cccc(OCCO)c3)N2C1=O` the composite z-score was 0.801.
Compound `[N-]=[N+]=Nc1ccccc1[C@@H]1OC(c2ccc(OCCCO)cc2)=N[C@]1(CCS(=O)(=O)c1ccccc1)C(=O)NCc1ccccc1` has a composite z-score of 1.12.
Work on `CN(C)CCCC[C@@H]1NC(=O)[C@H]2C[C@@H](C(=O)NCCCCCCNC(=O)CS)[C@@H](c3ccc(O)cc3)N2C1=O` yielded a composite z-score of 0.196.
Compound `COC(=O)[C@@]1(Cc2ccc(OC)cc2)[C@H]2c3cc(C(=O)N4CCCC4)n(Cc4ccc(C)o4)c3C[C@H]2CN1C(=O)c1ccccc1` has a composite z-score of 1.07.
`O=C1N(Cc2ccccc2)c2ccccc2[C@H]2OC(c3ccc(OCCCO)cc3)=N[C@@]12CCS(=O)(=O)c1ccccc1` gave a composite z-score of 1.08.
Work on `COCCCNC(=O)[C@]1(Cc2ccccc2)N=C(c2ccc(OCCCO)cc2)O[C@@H]1c1ccccc1N=[N+]=[N-]` yielded a composite z-score of 1.15.
Compound `CCCCC(=C=CC[C@H](O)c1cccc(OCCO)c1)C[C@H](O)COCc1ccccc1` has a composite z-score of -0.323.
For `COC(=O)c1ccc(OC)c(/C=C\CC(CCc2ccccc2)OC(=O)c2ccncc2)c1` (centres undefined), the composite z-score was -0.169.
`COc1ccc([Si](C)(C)[C@H]2[C@H](CC(=O)N3CCC[C@H]3CO)O[C@@]3(C(=O)N(Cc4ccc(N5C(=O)c6cccc7cccc5c67)cc4)c4ccccc43)[C@@H]2C)cc1` gave a composite z-score of 1.13.
`COc1cc(NN2C(C(O)c3ccc(I)cc3)C=CC3C(=O)N(C)C(=O)C32)cc(OC)c1OC` (centres undefined) showed a composite z-score of -0.325.
For `C=CCC(OC(C)=O)[C@@H]1[C@@H](N(Cc2ccc(-c3ccccc3)cc2)C(=O)c2cccc3ccccc23)c2cc(OCCCO)ccc2N1C(=O)c1ccc2ccccc2n1` (some centres undefined), the composite z-score was 0.336.
In the case of `C=CCC(OC(C)=O)[C@@H]1[C@@H](N(Cc2cccc3ccccc23)C(=O)Cc2ccc(F)cc2)c2cc(OCCCO)ccc2N1C(=O)Cc1ccc(OC)cc1` (some centres undefined), the composite z-score is reported as 0.159.
`O=C1O[C@H](c2ccccc2)[C@H](c2ccccc2)N2[C@H]1[C@@H](C(=O)N1CCN(c3ncccn3)CC1)[C@]1(C(=O)Nc3ccc(C#CCCO)cc31)[C@H]2c1ccccc1OCCO` showed a composite z-score of 1.06.
Work on `COC(=O)[C@@]1(Cc2ccccc2)[C@H]2c3cc(C(=O)N4CCCC4)n(CCO)c3C[C@H]2CN1C(=O)c1ccccc1` yielded a composite z-score of 0.946.
For `COCCCNC(=O)[C@@]1(Cc2ccccc2I)c2ccccc2C(=O)N(Cc2ccccc2Cl)[C@H]1c1ccc(CO)cc1`, the composite z-score was 0.344.
